Experimental data: PubChem BioAssay AID933 (National Center for Advancing Translational Sciences (NCATS), 2007)
Records with an inconclusive call do not appear. Active and inactive are the calls of the source. The call rests on the fitted dose curve; in most records, active means well fitted activation curve with a large enough effect in the signal ratio, with a control signal flat; inconclusive means small, poorly fitted or top-dose-only effect, or a change in a side signal; inactive means flat fitted curve, though single readings scatter; the % refers to the signal ratio.

What follows are compounds tested against Thyrotropin receptor (Homo sapiens) (UniProt P16473) (assay: Secondary Concentration-Response Assay for Agonists of the Thyroid Stimulating Hormone Receptor: HTRF Activity Detection). Conditions: HEK293-TSHR cells, cAMP HTRF ratio, 30 min; series mostly up to 91.7 µM; activation: at the top concentration.
Procedure, shortened: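 Orthogonal confirmation in a separate TSHR-transfected HEK 293 line: cells in medium with 10 % FCS and 100 uM RO 20-1724 got compound for 30 min at room temperature. cAMP was measured by HTRF (d2-cAMP/anti-cAMP antibody), 615/660 nm emission.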
Potency means the concentration at half of the fitted maximal effect.
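Wherever activation is given: HEK 293 cells stably expressing human TSHR with RO 20-1724 phosphodiesterase inhibitor; % of control where 0% means no effect.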

Chain of Thyrotropin receptor (Homo sapiens) (P16473 whole entry, looked up): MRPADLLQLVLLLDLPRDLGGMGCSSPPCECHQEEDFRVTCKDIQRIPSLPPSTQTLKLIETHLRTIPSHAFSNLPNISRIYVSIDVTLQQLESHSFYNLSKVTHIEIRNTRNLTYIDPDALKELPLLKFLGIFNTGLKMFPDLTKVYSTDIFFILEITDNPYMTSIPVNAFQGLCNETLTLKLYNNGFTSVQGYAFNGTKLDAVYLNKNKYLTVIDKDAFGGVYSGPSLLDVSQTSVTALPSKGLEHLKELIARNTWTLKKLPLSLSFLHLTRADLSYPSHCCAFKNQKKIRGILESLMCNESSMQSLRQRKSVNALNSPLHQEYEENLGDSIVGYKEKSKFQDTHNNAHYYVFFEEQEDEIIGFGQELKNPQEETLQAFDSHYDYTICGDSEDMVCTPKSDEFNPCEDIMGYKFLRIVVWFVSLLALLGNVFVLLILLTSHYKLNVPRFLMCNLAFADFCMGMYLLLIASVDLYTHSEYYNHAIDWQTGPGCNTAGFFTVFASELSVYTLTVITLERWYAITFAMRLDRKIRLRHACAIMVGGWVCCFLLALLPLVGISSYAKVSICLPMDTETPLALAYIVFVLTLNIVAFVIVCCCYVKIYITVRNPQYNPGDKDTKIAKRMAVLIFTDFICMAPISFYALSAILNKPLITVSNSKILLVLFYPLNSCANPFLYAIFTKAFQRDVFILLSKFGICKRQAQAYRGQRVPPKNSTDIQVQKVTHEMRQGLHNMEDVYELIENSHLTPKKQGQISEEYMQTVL

Compound | Potency | activation
COc1ccc(C2Nc3cccc(O)c3C(=O)N2Cc2ccccc2)cc1COc1ccc(NC(C)=O)cc1 (stereo unspecified) | 7.94 µM (active) | 
CCN(CC)CCN1C(=O)c2ccccc2NC1c1ccc(OC)c(COc2ccc(NC(C)=O)cc2)c1 (stereo unspecified) |  | 2.5% (inactive)
COc1ccc(C2Nc3ccccc3C(=O)N2Cc2ccccc2)cc1COc1ccc(C(N)=O)cc1 (stereo unspecified) |  | 17.6% (inactive)
COc1ccc(CN(Cc2ccccc2)S(=O)(=O)c2ccccc2)cc1COc1ccc(NC(C)=O)cc1 |  | 12.9% (inactive)
O=C1c2ccccc2N2C(=O)c3ccccc3[C@H]2N1c1ccccc1 |  | 1.36% (inactive)
CC(=O)Nc1ccc(OCc2cccc(-c3nc4ccccc4c(=O)n3Cc3ccco3)c2)cc1 |  | 6.74% (inactive)
COc1ccc(C2Nc3ccccc3C(=O)N2CC(C)(C)C)cc1COc1ccc(NC(C)=O)cc1 (stereo unspecified) |  | 19.3% (inactive)
CCN(CC)CCN1C(=O)c2ccccc2NC1c1ccc(F)cc1 (stereo unspecified) |  | 0.986% (inactive)
COc1ccc(C2Nc3ccccc3C(=O)N2Cc2ccc(C(C)(C)C)cc2)cc1COc1ccc(NC(C)=O)cc1 (stereo unspecified) |  | 12.7% (inactive)
CCN(c1ccccc1)S(=O)(=O)c1ccc(Oc2ccc(-n3ccnc3)cc2)nc1 |  | 0.254% [at 0.00035 µM] (inactive)
O=C1CC(c2ccco2)CC2=C1C(c1ccc(O)cc1)n1nc(C(F)(F)F)nc1N2 (stereo unspecified) |  | 15% (inactive)
COc1ccc(C2Nc3ccccc3C(=O)N2Cc2cccc(Cl)c2)cc1COc1ccc(NC(C)=O)cc1 (stereo unspecified) | 2.82 µM (active) | 
CC(=O)Nc1ccc(OCc2cccc(C3Nc4ccccc4C(=O)N3Cc3ccco3)c2)cc1 (stereo unspecified) |  | 6.27% (inactive)
CCCN1C(=O)c2ccccc2NC1c1ccc(OC)cc1O (stereo unspecified) |  | 0.32% (inactive)
COc1ccc(C2Nc3ccccc3C(=O)N2Cc2ccccc2C)cc1COc1ccc(NC(C)=O)cc1 (stereo unspecified) |  | 14.3% (inactive)
COc1cc(OC)cc(-c2nnc(SCC(=O)N(C(C)C)C(C)C)o2)c1 |  | 0.0275% [at 0.00035 µM] (inactive)
CCOC(=O)c1ccccc1OCc1cc(C2Nc3ccccc3C(=O)N2c2cccc3ccccc23)ccc1OC (stereo unspecified) |  | 0.946% (inactive)
CC1(C)c2ccccc2N2CC(=O)NC21/C=C/c1ccco1 (stereo unspecified) |  | 1.29% [at 0.00035 µM] (inactive)

Compound | Potency | activation
Cc1ccc(S(=O)(=O)N2CCC(C(=O)NCCCN3CCCCCC3)CC2)cc1 |  | 0.566% [at 0.00035 µM] (inactive)
CC1(C)CC2CC(C)(CN2S(=O)(=O)c2ccc(N)cc2)C1 (stereo unspecified) |  | -0.162% [at 0.00035 µM] (inactive)
COc1ccc(C2Nc3ccccc3C(=O)N2Cc2ccccc2OC)cc1COc1ccc(NC(C)=O)cc1 (stereo unspecified) |  | 17.2% (inactive)
O=C1c2ccccc2NC(c2ccccc2)N1c1ccc(O)cc1 (stereo unspecified) |  | 1.31% (inactive)
CCOC(=O)COc1c(OC)cc(Cl)cc1C1Nc2ccccc2C(=O)N1c1ccc(F)cc1 (stereo unspecified) |  | 0.758% (inactive)
CC1CCN(S(=O)(=O)c2cccc(C(=O)Nc3ccccn3)c2)CC1 |  | 0.1% [at 0.00035 µM] (inactive)
COc1ccc(C2Nc3ccccc3C(=O)N2Cc2ccccc2)cc1COc1ccc(Cl)cc1Cl (stereo unspecified) |  | 1.07% (inactive)
CCOc1cc(C2Nc3ccccc3C(=O)N2Cc2ccco2)ccc1O (stereo unspecified) |  | 2.52% (inactive)
O=C1C2C3CCCC3=C3CCCC3C2C(=O)N1c1ccccc1Cl (stereo unspecified) |  | 0.928% (inactive)
COc1ccc(CN2C(=O)N(c3ccccc3)C(=O)C2c2ccccc2)cc1COc1ccc(NC(C)=O)cc1 (stereo unspecified) |  | 7.49% (inactive)
CCOC(=O)COc1c(OC)cc(Cl)cc1C1Nc2ccccc2C(=O)N1c1cccc(C)c1 (stereo unspecified) |  | 0.521% (inactive)
CC(C)Oc1ccccc1C1Nc2ccccc2C(=O)N1c1ccc2c(c1)OCCO2 (stereo unspecified) |  | 2.9% (inactive)
COc1ccc(-c2nc3ccc(NC(C)=O)cc3c(=O)n2Cc2ccccc2)cc1COc1ccc(NC(C)=O)cc1 |  | 19.5% (inactive)
Oc1ccccc1Cn1c(-c2ccccc2O)nc2ccccc21 |  | -0.344% [at 0.00035 µM] (inactive)
COc1ccc(N2C(=O)c3ccccc3NC2c2ccc(OC)c(CSc3ccccn3)c2)cc1 (stereo unspecified) |  | 0.621% (inactive)
CC(=O)Nc1cccc(OCc2cccc(C3Nc4ccccc4C(=O)N3Cc3ccco3)c2)c1 (stereo unspecified) |  | 2% (inactive)
Cc1nn(C)c(C)c1S(=O)(=O)N(CC(=O)Nc1nccs1)c1ccc(C(C)C)cc1 |  | 0.117% [at 0.00035 µM] (inactive)
COc1ccc(C2Nc3ccccc3C(=O)N2c2ccccc2)cc1CSc1ccccn1 (stereo unspecified) |  | 0.586% (inactive)
